In PubChem BioAssay (NCATS) one finds Potency data, which are given here for 16 molecules.

Experiment [1] in a line: Cell Viability - LYMP2-023 (AID 975).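 Note: cells exposed to compound for 24 hours at 37 °C; nearly all actives have a fitted effect of over 55% in size.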 The gist of the method:
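LYMP2-023 human lymphoblastoid cells, 2500/well, preincubated 5 hr at 37 C, then compound-treated 24 hr at 37 C in complete medium. CellTiter-Glo luminescence (ATP) after 30 min at room temperature; AC50 from Hill-equation fits; tetraoctylammonium bromide positive control.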

Experiment [2] can be described thus: Cell Viability - LYMP2-025 (AID 976). The method, boiled down:
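Human lymphoblastoid LYMP2-025 cells, 2500/well, exposed 24 h at 37 C in complete medium in 1536-well qHTS. Viability as cellular ATP by CellTiter-Glo luminescence; AC50 from Hill fits of concentration-response data.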

Experiment [3] in a line: Cell Viability - LYMP2-002 (AID 977).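 Note: compound exposure lasted 24 h at 37 °C.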 The method, boiled down: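 Cytotoxicity is scored as concentration-dependent loss of cellular ATP in a human lymphoblastoid line after 24 hr compound treatment at 37 C. AC50 is obtained by modelling concentration-response data with the Hill equation.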
Experiment [4] can be described thus: Cell Viability - LYMP2-006 (AID 978).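 Note: cells exposed to compound for 24 hours; nearly all actives have a fitted effect of over 60% in size.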 The method, boiled down: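 In this cytotoxicity screen, the human lymphoblastoid line grew in complete medium with test compounds for 24 hr at 37 C. Cellular ATP served as the viability signal.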
A short description of experiment [5]: Cell Viability - LYMP2-007 (AID 979).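 Note: cells exposed to compound for 24 h before reading; nearly all actives have a fitted effect of over 60% in size.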 The gist of the method: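 Human lymphoblastoid LYMP2-007 cells (2500/well) preincubated 5 h at 37 C, then treated 24 h at 37 C in complete medium. Viability by CellTiter-Glo ATP luminescence after 30 min at room temperature; AC50 from Hill fits.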
Experiment [6] is described as follows: Cell Viability - LYMP2-008 (AID 980). Note: nearly all actives have a fitted effect of over 60% in size. The gist of the method: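 LYMP2-008 lymphoblastoid cells (2500/well) plated 5 h, then treated 24 h at 37 C in complete medium. Viability read as intracellular ATP by CellTiter-Glo luminescence after 30 min at room temperature; AC50 from Hill fits.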
Experiment [7] in a line: Cell Viability - LYMP2-010 (AID 981).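 Note: cells exposed to compound for 24 hours at 37 °C; nearly all actives have a fitted effect of over 55% in size.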 The method, boiled down: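 Human lymphoblastoid LYMP2-010 cells (2500/well) treated 24 h at 37 C in complete medium; viability read as intracellular ATP by CellTiter-Glo luminescence. AC50 from Hill fits of concentration-response data; tetraoctylammonium bromide positive control.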
A short description of experiment [8]: Cell Viability - LYMP2-012 (AID 982).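 Note: cellular ATP by luciferase luminescence where a drop means cytotoxicity; cells exposed to compound for one day before reading; nearly all actives have a fitted effect of over 55% in size.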
Experiment [9] can be described thus: Cell Viability - LYMP2-014 (AID 983). Note: nearly all actives have a fitted effect of over 50% in size. The gist of the method:
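LYMP2-014 human lymphoblastoid cells, 2500/well, treated 24 h at 37 C in complete medium; viability by CellTiter-Glo ATP luminescence after 30 min at room temperature. AC50 from Hill fits of qHTS concentration-response; tetraoctylammonium bromide positive control.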

A short description of experiment [10]: Cell Viability - LYMP2-016 (AID 984).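 Note: cells exposed to compound for 24 hours at 37 °C; nearly all actives have a fitted effect of over 55% in size.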 The method, boiled down: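 Concentration-dependent ATP depletion measured in LYMP2-016 lymphoblastoid cells, 24 h, 37 C; luciferase-based luminescent detection; Hill-equation AC50.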

The structures appear in SMILES notation. Values joined by “and” are separate entries in the source; they are usually repeats but may differ in a detail not shown here. Equal values may be shown once. Results filed as inconclusive are left out. Active and inactive are the calls of the source. Calls come from the whole dose curve; as a rule, active = well fitted cell-killing curve with a large enough effect; inconclusive = small, poorly fitted or top-dose-only effect; inactive = flat fitted curve, though single readings scatter.
Potency is the fitted concentration of half-maximal effect.

Regarding `S=C=S`, the Potency entry in [1], in experiment [2], in experiment [3], in [4], in experiment [5] and in experiment [6] was “inactive” each time. Further, the Potency entry in experiment [7], in experiment [8], in experiment [9] and in [10] was “inactive” each time.

In the case of `CC(C)Nc1ccc(Nc2ccccc2)cc1`, the Potency was 39.8 µM (active) in experiment [1]; 50.1 µM (active) in experiment [2]; 25.1 µM (active) in [3]; 25.1 µM (active) in experiment [4]; 25.1 µM (active) in [5]; 39.8 µM (active) in [6]. Also, the Potency in experiment [7] was 25.1 µM (active); in experiment [8], 25.1 µM (active); in experiment [9] it was 39.8 µM (active); in experiment [10], 31.6 µM (active).

With `C[C@]12CCC(=O)C[C@@H]1CC[C@@H]1[C@@H]2CC[C@]2(C)[C@@H](O)CC[C@@H]12`, the Potency entry in experiment [1], in [2], in [3], in experiment [4], in experiment [5] and in experiment [6] was “inactive” in each case. The Potency entry in experiment [7], in experiment [8], in experiment [9] and in experiment [10] was “inactive” in each case.

For the molecule `O=[N+]([O-])c1ccc(F)c([N+](=O)[O-])c1`, the Potency result in [2], in experiment [3], in experiment [4], in [8], in experiment [9] and in [10] was “inactive” each time.

Consider `CCCCCl`, for which the Potency entry in experiment [1], in [2], in [3], in experiment [4], in experiment [5] and in experiment [6] was “inactive” throughout. The Potency entry in experiment [7], in [8], in [9] and in [10] was “inactive” throughout.

In the case of `COC1=CC(=O)O[C@@H](/C=C/c2ccccc2)C1`, the Potency result in [1], in experiment [2], in experiment [3], in experiment [4], in experiment [5] and in experiment [6] was “inactive” in each case. In addition, the Potency result in experiment [7], in experiment [8], in [9] and in experiment [10] was “inactive” throughout.

With `ClC=C(Cl)Cl`, the Potency result in [1], in experiment [2], in experiment [3], in [4], in experiment [5] and in experiment [6] was “inactive” each time. The Potency entry in experiment [7], in experiment [8], in experiment [9] and in experiment [10] was “inactive” throughout.

Regarding `[O]=[Cr](=[O])([OH])[O][Cr](=[O])(=[O])[OH]`, the Potency in experiment [1] is 12.6 µM (active) and 10 µM (active); in experiment [2], 15.8 µM (active) and 12.6 µM (active); in experiment [3], 12.6 µM (active) and 15.8 µM (active) and 10 µM (active); in experiment [4], 12.6 µM (active) and 15.8 µM (active) and 10 µM (active); in experiment [5] it was 10 µM (active) and 12.6 µM (active) and 7.94 µM (active); in experiment [6] it was 12.6 µM (active) and 10 µM (active). The Potency was 10 µM (active) and 7.94 µM (active) in [7]; 12.6 µM (active) and 15.8 µM (active) and 7.94 µM (active) in experiment [8]; 12.6 µM (active) and 15.8 µM (active) and 10 µM (active) in [9]; 10 µM (active) and 12.6 µM (active) in [10].

As for `O=C1CCO1`, the Potency result in [1], in [2], in [3], in [4], in experiment [5] and in experiment [6] was “inactive” in each case. Further, the Potency entry in experiment [7], in experiment [8], in experiment [9] and in [10] was “inactive” each time.

With `O=C1C=CC(=O)C=C1`, the Potency entry in experiment [2], in [3], in experiment [9] and in experiment [10] was “inactive” each time. In addition, the Potency in [5] was 50.1 µM (active); in [7], 39.8 µM (active); in experiment [8], 39.8 µM (active).

Consider `[O]=[Cd]`, for which the Potency entry in [1], in [2], in [3], in experiment [4], in experiment [5] and in [6] was “inactive” each time. For the same molecule, the Potency entry in experiment [7], in experiment [8], in [9] and in experiment [10] was “inactive” in each case.

As for `ClCC1CO1` (centres undefined), the Potency entry in [1], in [2], in [3], in [4], in [5] and in experiment [6] was “inactive” in each case. The Potency entry in experiment [7], in experiment [8] and in experiment [10] was “inactive” each time.

`CC(C)CCON=O`: the Potency result in experiment [1], in [2], in [3], in experiment [4], in experiment [5] and in experiment [6] was “inactive” in each case. The Potency entry in experiment [7], in experiment [8], in experiment [9] and in experiment [10] was “inactive” each time.

In the case of `[Cl-].[Cl-].[Hg+2]`, the Potency in experiment [1] is 10 µM (active); in experiment [2], 15.8 µM (active); in experiment [3] it was 20 µM (active); in [4], 15.8 µM (active); in experiment [5], 6.31 µM (active); in experiment [7], 0.316 µM (active). Further, the Potency in experiment [9] was 12.6 µM (active).

As for `O=Cc1ccco1`, the Potency entry in experiment [1], in [2], in [3], in experiment [4], in experiment [5] and in [6] was “inactive” throughout. The Potency entry in [7], in experiment [8], in experiment [9] and in experiment [10] was “inactive” each time.

As to `C=CCN=C=S`, the Potency result in experiment [1], in experiment [2], in experiment [3], in experiment [4], in experiment [5] and in [6] was “inactive” each time. In addition, the Potency result in [7], in experiment [8], in [9] and in [10] was “inactive” throughout.
